Results published in PubChem BioAssay (NCATS).
Records with an inconclusive call do not appear. Active and inactive are the calls of the source. The call rests on the fitted dose curve; in most records, active means well fitted curve in the direction sought with a large enough effect; inconclusive means small, poorly fitted or top-dose-only effect, or another doubt; inactive means no such curve, though single readings can be large; an effect the other way counts as inactive or inconclusive.

Columns and labels:
[1] = target: Calcium and integrin-binding protein 1 (Homo sapiens) (UniProt Q99828); experiment: Primary qHTS for Identification of Calcium Integrin Binding Protein 1 (CIB1) Competitor (AID 1508620); conditions: CIB1-GST / FITC-alphaIIb peptide fluorescence polarization; series mostly up to 57.7 µM;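 further: GST tagged CIB1 binding a fluorescein labelled alphaIIb integrin peptide tracer; top concentration of the series differs between compounds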
Summary of the method: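 CIB1-GST (1 uM final) and compound incubated 15 min at room temperature before adding FITC-alphaIIb peptide tracer (100 nM final). Competition for binding read by fluorescence polarization (ex 480, em 540) after another 15 min at room temperature.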

[2] = Primary qHTS for inhibitors of nuclear receptor binding SET domain protein 2 (NSD2) in an isogenic RCH-ACV NSD2 p.E1099K mutant (9B) (AID 1645876); conditions: RCH-ACV NSD2 E1099K (9B) viability, CellTiter-Glo, 72 h; series mostly up to 44.9 µM; further: nearly all actives have a fitted effect of over 70% in size
[3] = Primary qHTS for inhibitors of nuclear receptor binding SET domain protein 2 (NSD2) in an RCH-ACV wild type WT cells (2C) (AID 1645877); conditions: RCH-ACV (leukaemia line) NSD2 WT (2C) viability, CellTiter-Glo, 72 h; series mostly up to 44.9 µM; further: nearly all actives have a fitted effect of over 70% in size
On the % scale 0 is the no-effect control and ±100 the full control effect.

Calcium and integrin-binding protein 1 (Homo sapiens), sequence (Q99828 whole entry, looked up): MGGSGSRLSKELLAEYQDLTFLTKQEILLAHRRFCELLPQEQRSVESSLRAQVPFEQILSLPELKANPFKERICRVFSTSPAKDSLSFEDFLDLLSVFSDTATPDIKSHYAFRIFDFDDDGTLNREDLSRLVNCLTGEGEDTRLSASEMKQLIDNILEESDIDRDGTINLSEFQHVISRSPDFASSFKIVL

COC(=O)C1=CO[C@@H](O[C@@H]2O[C@H](CO)[C@@H](O)[C@H](O)[C@H]2O)[C@H]2[C@@H]1C=C[C@]21C=C([C@H](C)OC(=O)/C=C/c2ccc(O[C@@H]3O[C@H](CO)[C@@H](O)[C@H](O)[C@H]3O)cc2)C(=O)O1
inactive: Potency [1] | Potency [2] | Potency [3]

C[C@]12CCC[C@](C)(C(=O)O)C1[C@@H](O)[C@@H](O)C13CC(CCC12)C(CO)(O[C@@H]1O[C@H](CO)[C@@H](O)[C@H](O)[C@H]1O)C3 (some centres undefined)
inactive: Potency [1] | Potency [2] | Potency [3]

CCN(CCN(C)C)C(=O)CNCc1cc(C(N)=O)ccn1
inactive: Potency [1] | Potency [2] | Potency [3]

COc1cc(C(=O)OC[C@H]2O[C@@H](OC(C)(C)C(=O)O)[C@H](O)[C@@H](O)[C@@H]2O)cc(OC)c1O
inactive: Potency [1] | Potency [2] | Potency [3]

CC(=O)OC1C(C)C2C(OC3OC(CO)C(O)C(O)C3O)OC=C(C(=O)O)C2C1OC(=O)c1ccccc1 (centres undefined)
inactive: Potency [1] | Potency [2] | Potency [3]

CC(=O)O[C@@H](C[C@@H]1C=C(C)C(=O)O1)[C@H](C)[C@H]1CCC2[C@@]3(C)CC[C@H](O[C@@H]4O[C@H](CO)[C@@H](O)[C@H](O)[C@H]4O[C@@H]4O[C@@H](C)[C@H](O)[C@@H](O)[C@H]4O)C(C)(C)C3CC[C@@]2(C)[C@@]12COC(=O)C2 (some centres undefined)
inactive: Potency [1] | activity change, negative = viability loss [2] -3.49% [at 9.23 µM] | activity change, negative = cell killing [3] -8.37% [at 9.23 µM]

O=C(C1OC1/C=C/c1ccc2c(c1)OCO2)N1CCCCC1 (centres undefined)
inactive: Potency [1] | Potency [2] | Potency [3]

C[C@@H]1O[C@@H](O[C@H]2[C@H](O[C@H]3[C@H](O[C@H]4CC[C@@]5(C)C(CC[C@]6(C)C5CC=C5[C@@H]7CC(C)(C)CC(=O)[C@]7(C)CC[C@]56C)[C@@]4(C)CO)O[C@H](C(=O)O)[C@@H](O)[C@@H]3O)O[C@H](CO)[C@H](O)[C@@H]2O)[C@H](O)[C@H](O)[C@H]1O (some centres undefined)
inactive: Potency [1] | outcome [2] inactive [at 9.23 µM] | outcome [3] inactive [at 9.23 µM]

O=C(O)c1ccc(NC(=O)[C@H](CC2CCCC2)n2cnc(C(F)(F)F)c2)nc1
inactive: Potency [1] | Potency [2] | Potency [3]

CCC(C)/C=C(C)/C=C/C1=CC2=C(Cl)C(=O)C(C)(OC(C)=O)C(=O)C2=CN1C(CCC(=O)O)C(=O)O (centres undefined)
inactive: Potency [1] | Potency [2] | Potency [3]

CC1(O)CC(O)C2C(C(=O)O)=COC(OC3OC(CO)C(O)C(O)C3OC(=O)/C=C/c3ccc(O)cc3)C21 (centres undefined)
inactive: Potency [1] | Potency [2] | Potency [3]

COc1cc2c(c(O)c1OC/C=C(\C)CC/C=C(/C)CCC=C(C)C)CN(C(CCC(=O)O)C(=O)O)C2=O (centres undefined)
inactive: Potency [1] | Potency [2] | Potency [3]

O=C(OC[C@H]1O[C@H](O[C@]2(CO)O[C@H](CO)[C@@H](O)[C@@H]2O)[C@H](O)[C@@H](O)[C@@H]1O)c1ccc(O)cc1
inactive: Potency [1] | Potency [2] | Potency [3]

Cc1occc(=O)c1O[C@@H]1O[C@H](CO[C@@H]2OC[C@](O)(CO)[C@H]2O)[C@@H](O)[C@H](O)[C@H]1O
inactive: Potency [1] | Potency [2] | Potency [3]

CC(C)CC(=O)NCCn1cc(C(=O)O)c(=O)cc1C(O)c1ccccc1 (centres undefined)
inactive: Potency [1] | Potency [2] | Potency [3]

CC/C=C/C(O)C(O)C1=C(C)C(=O)C2(O1)C(=O)NC(OC)(C(=O)c1ccccc1)C2O (centres undefined)
inactive: Potency [1] | Potency [2] | Potency [3]

COc1cc(C(C)=O)ccc1O[C@@H]1O[C@H](CO)[C@@H](O)[C@H](O)[C@H]1O
inactive: Potency [1] | Potency [2] | Potency [3]

CC1C(O)C(O)C2C(C(=O)OCCc3ccc(O)cc3)=COC(O[C@@H]3O[C@H](CO)[C@@H](O)[C@H](O)[C@H]3O)C12 (some centres undefined)
inactive: Potency [1] | Potency [2] | Potency [3]

O=C(O)CC(CCc1ccccc1)OC1OC(CO)C(O)C(O)C1O (centres undefined)
inactive: Potency [1] | Potency [2] | Potency [3]

COc1cc(/C=C/C(=O)O[C@@H]2C[C@@](O)(C(=O)O)C[C@@H](O)[C@@H]2O)ccc1O
inactive: Potency [1] | Potency [2] | Potency [3]

O=C(O)c1ccnc2cc(C(OCC3CCC(F)(F)CC3)c3ccccc3Cl)[nH]c12 (centres undefined)
inactive: Potency [1] | Potency [2] | Potency [3]

O=C(C[C@@H]1C(C(=O)O)=CO[C@@H](O[C@@H]2O[C@H](CO)[C@@H](O)[C@H](O)[C@H]2O)/C1=C\CO)OCCc1ccc(O)cc1
inactive: Potency [1] | Potency [2] | Potency [3]

CC1(C)CC[C@]2(C(=O)O[C@@H]3O[C@H](CO)[C@@H](O)[C@H](O)[C@H]3O)CC[C@]3(C)C(=CCC4[C@@]5(C)CC[C@H](O[C@H]6O[C@H](CO)[C@@H](O)[C@H](O[C@@H]7O[C@H](CO)[C@@H](O)[C@H](O)[C@H]7O)[C@H]6O)C(C)(C)C5CC[C@]43C)[C@@H]2C1 (some centres undefined)
inactive: Potency [1] | activity change, negative = viability loss [2] 3.49% [at 9.23 µM] | activity change, negative = cell killing [3] 2.79% [at 9.23 µM]
